Laboratory results as given in PubChem BioAssay (NCI).
Where “and” joins values, the source holds several entries; their conditions need not be identical. Identical values can stand only once. The panel holds about 79,000 compounds, 15% with a hit somewhere; the sample as a whole holds those more often. Some compounds were tested as several samples or in several runs, with calls that do not always agree. Calls of active or inactive are those of the source. Rule as the data show it: active = growth inhibition above about 70%; inactive = the rest.

Legend:
[1] = NCI Yeast Anticancer Drug Screen. Data for the rad52 strain (AID 147);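 also: 0% = growth of vehicle-treated control cultures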; conditions: S. cerevisiae rad52 mutant growth inhibition, stronger effect = higher value
Procedure, shortened: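 Screen used a yeast mutant impaired in DNA repair. After compound exposure, growth was measured. Values reflect inhibition compared with vehicle-treated cells.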

[2] = NCI Yeast Anticancer Drug Screen. Data for the wt1 strain (AID 149);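 also: 0% = growth of vehicle-treated wt1 cultures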; conditions: S. cerevisiae wt1 strain (SPY 50644) growth inhibition, stronger effect = higher value
Procedure, shortened: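 Using yeast strain wt1, compound-induced growth inhibition was determined against vehicle-treated cultures.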

[3] = NCI Yeast Anticancer Drug Screen. Data for the rad50EPP+ strain (AID 151);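 also: 0% = growth of vehicle-treated control cultures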; conditions: S. cerevisiae rad50 mutant strain, stronger effect = higher value
Procedure, shortened: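 Exposing the rad50EPP+ strain to each compound, growth was compared with vehicle-only cultures to give inhibition.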

[4] = NCI Yeast Anticancer Drug Screen. Data for the mgt1 strain (AID 153); conditions: S. cerevisiae mgt1 mutant growth inhibition, stronger effect = higher value
Procedure, shortened: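 Genetically defined yeast (mgt1) treated with compound; inhibition of growth expressed against vehicle-treated controls.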

[5] = NCI Yeast Anticancer Drug Screen. Data for the rad50 strain (AID 155);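 also: 0% = growth of vehicle-only cultures of the same strain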; conditions: S. cerevisiae rad50 strain growth inhibition, stronger effect = higher value
Procedure, shortened: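 Relative growth inhibition (compound vs vehicle) was measured in yeast with a defined repair-gene alteration.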

[6] = NCI Yeast Anticancer Drug Screen. Data for the mec2-1 strain (AID 157); conditions: S. cerevisiae mec2-1 strain, stronger effect = higher value
Procedure, shortened: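 Readout is yeast growth inhibition, normalised to vehicle-treated controls, in the mec2-1 strain exposed to compound.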

[7] = NCI Yeast Anticancer Drug Screen. Data for the rad14 strain (AID 159);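 also: 0% = growth of vehicle-treated control cultures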; conditions: S. cerevisiae rad14 strain growth inhibition, stronger effect = higher value
Procedure, shortened: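 Screen for anticancer potential: a yeast strain altered in DNA damage repair is grown with compound, and reduced growth is quantified against vehicle controls.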

[8] = NCI Yeast Anticancer Drug Screen. Data for the sgs1 mgt1 strain (AID 161);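 also: 0% = growth of cultures given vehicle only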; conditions: S. cerevisiae sgs1 mgt1 strain, stronger effect = higher value
Procedure, shortened: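 Growth of a repair-deficient yeast mutant was monitored after compound treatment and expressed as inhibition relative to vehicle-treated cultures.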

[9] = NCI Yeast Anticancer Drug Screen. Data for the CLN2oe strain (AID 163);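 also: 0% = growth of vehicle-only control cultures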; conditions: S. cerevisiae CLN2oe strain, stronger effect = higher value
Procedure, shortened: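 Values reflect how much compound exposure reduced yeast growth, referenced to vehicle-exposed cells. Assay organism is a strain with a defined genetic change affecting cell-cycle control.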

[10] = NCI Yeast Anticancer Drug Screen. Data for the cln2 rad14 strain (AID 165);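 also: 0% = growth equal to vehicle treated cultures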; conditions: S. cerevisiae cln2 rad14 strain, stronger effect = higher value
Procedure, shortened: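 Relative to vehicle controls, growth inhibition of compound-treated cln2 rad14 yeast was recorded.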

[11] = NCI Yeast Anticancer Drug Screen. Data for the bub3 strain (AID 167); conditions: S. cerevisiae bub3 mutant strain, stronger effect = higher value
Procedure, shortened: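 Screening used yeast with an engineered genetic alteration affecting cell cycle control. Compound-exposed cultures were compared with vehicle cultures, and reduced growth was taken as inhibition.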

[12] = NCI Yeast Anticancer Drug Screen. Data for the wt2 strain (AID 169);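 also: 0% = growth of vehicle-treated yeast cultures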; conditions: S. cerevisiae wt2 strain growth inhibition, stronger effect = higher value
Procedure, shortened: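 Values express reduction in yeast growth under compound treatment, referenced to vehicle-treated cells.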

[13] = NCI Yeast Anticancer Drug Screen. Data for the mlh1 strain (AID 171);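 also: 0% = growth of vehicle-treated control cultures of the same strain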; conditions: S. cerevisiae mlh1 strain growth inhibition, stronger effect = higher value
Procedure, shortened: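 Steps: expose the defined-mutant yeast strain to compound; expose a parallel culture to vehicle; measure growth; express compound effect as inhibition relative to the vehicle culture.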

[14] = NCI Yeast Anticancer Drug Screen. Data for the sgs1 strain (AID 173);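 also: 0% = growth of vehicle-only control cultures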; conditions: S. cerevisiae sgs1 mutant, stronger effect = higher value
Procedure, shortened: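 Treat defined-mutant yeast with compound; measure growth; calculate inhibition relative to vehicle-treated cells.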

[15] = NCI Yeast Anticancer Drug Screen. Data for the mlh1 rad18 strain (AID 175); conditions: S. cerevisiae mlh1 rad18 strain growth inhibition, stronger effect = higher value
Procedure, shortened: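 Test agents were incubated with a yeast strain of defined genotype (DNA damage repair defect). Inhibition of growth was derived by comparison with vehicle-exposed cultures.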

[16] = NCI Yeast Anticancer Drug Screen. Data for the rad18 strain (AID 177); conditions: S. cerevisiae rad18 mutant growth inhibition, stronger effect = higher value
Procedure, shortened: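 A genetically defined yeast mutant impaired in DNA damage repair was treated with test compounds, then its growth was measured against cultures receiving vehicle alone.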

[17] = at 5.0 µM (retest, dose inferred, filed as 0.5)
[18] = at 50.0 µM (retest, dose inferred, filed as 5.0)

Measured: growth inhibition

Cc1cc(N(CCOS(C)(=O)=O)CCOS(C)(=O)=O)ccc1C=Nc1ccc(-c2csc(-c3ccccc3)n2)c(Cl)c1
active: [1]; at 11.0 µM 90% | [1]; at 33.0 µM 96% | [1]; at 100.0 µM 84% | [2]; at 33.0 µM 98% | [2]; at 100.0 µM 92% | [3]; at 100.0 µM 85% | [4]; at 11.0 µM 81% | [4]; at 33.0 µM 98% | [4]; at 100.0 µM 92% | [5]; at 11.0 µM 78% | [5]; at 33.0 µM 96% | [5]; [18] 96% and 94% | [5]; at 50.0 µM 93.2% | [5]; at 100.0 µM 91% | [6]; at 11.0 µM 85% | [6]; at 33.0 µM 97% | [6]; [18] 97% | [6]; at 50.0 µM 97.1% | [6]; at 100.0 µM 92% | [7]; at 11.0 µM 91% | [7]; at 33.0 µM 97% | [7]; at 100.0 µM 91% | [8]; at 50.0 µM 82.8% and 96.2% | [9]; at 11.0 µM 79% | [9]; at 33.0 µM 98% | [9]; at 100.0 µM 92% | [10]; at 50.0 µM 82.8% and 92.5% | [11]; at 11.0 µM 76% | [11]; at 33.0 µM 97% | [11]; at 50.0 µM 81.4% and 94% | [11]; at 100.0 µM 92% | [12]; at 11.0 µM 72% | [12]; at 33.0 µM 97% | [12]; at 100.0 µM 92% | [13]; at 11.0 µM 80% | [13]; at 33.0 µM 97% | [13]; at 100.0 µM 90% | [14]; at 11.0 µM 82% | [14]; at 33.0 µM 97% | [14]; at 100.0 µM 92% | [15]; [18] 95% and 96% | [15]; at 50.0 µM 95.2% | [16]; at 3.7 µM 83% | [16]; at 11.0 µM 94% | [16]; at 33.0 µM 97% | [16]; at 100.0 µM 89%
86% (active) and 5% (inactive): [15]; [17]
5% (inactive) and 97% (active): [8]; [18]
inactive: [1]; at 1.2 µM 14% | [1]; at 3.7 µM 57% | [2]; at 1.2 µM -26% | [2]; at 3.7 µM -8% | [2]; at 11.0 µM 56% | [3]; at 1.2 µM 3% | [3]; at 3.7 µM -1% | [3]; at 11.0 µM 13% | [3]; at 33.0 µM 62% | [4]; at 1.2 µM 13% | [4]; at 3.7 µM 43% | [5]; at 1.2 µM 2% | [5]; at 3.7 µM 28% | [5]; [17] 53% and 4% | [6]; at 1.2 µM -2% | [6]; at 3.7 µM 30% | [6]; [17] 51% and -1% | [7]; at 1.2 µM 4% | [7]; at 3.7 µM 53% | [8]; [17] 20% and 8% | [9]; at 1.2 µM 36% | [9]; at 3.7 µM 37% | [10]; [17] 29% and -6% | [11]; at 1.2 µM 0% | [11]; at 3.7 µM 20% | [11]; [17] 18% and 0% | [12]; at 1.2 µM -4% | [12]; at 3.7 µM 4% | [13]; at 1.2 µM -1% | [13]; at 3.7 µM 25% | [14]; at 1.2 µM 10% | [14]; at 3.7 µM 22% | [16]; at 1.2 µM 58%
-5% (inactive) and 95% (active): [10]; [18]
-19% (inactive) and 95% (active): [11]; [18]
